Measurements from PubChem BioAssay (EPA / NIEHS).
Records with an inconclusive call do not appear. Active and inactive are the calls of the source. How the source made its calls, unless noted: active means hit-call score of the fitted dose curve at least 0.9, where 1 is the maximum; inconclusive means response in the unintended direction; inactive means score below 0.9.

Legend:
[1] = molecular target: Peroxisome proliferator-activated receptor gamma (Homo sapiens) (UniProt P37231); assay: NVS_NR_hPPARg: NovaScreen (NVS) Nuclear Receptor Binding Assay for human Peroxisome Proliferator-activated Receptor gamma (PPARg) (AID 2283370)
In short: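 Fluorescence polarization measures competitive binding to extracted PPARg in a cell-free format. Reading is taken at 2 h; activity is signal loss relative to DMSO. Screening at 25 uM in duplicate preceded confirmatory dose series.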

[2] = molecular target: Estrogen receptor beta (Homo sapiens) (UniProt Q92731); assay: OT_ER_ERbERb_1440: Odyssey Thera (OT) 24-hour HEK293T Protein-Complementation Assay for Estrogen Receptor-beta/-beta Homodimer (AID 2283380);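 further: fluorescence gain from ER beta LBD homodimer complementation read by laser scanning cytometry; scored as signal increase over DMSO baseline for both agonists and antagonists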
In short: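 HEK293T cells stably expressing human ER-beta LBD (aa 310-547) PCA homodimer pair, dosed 24 h; formaldehyde-fixed, Draq5-stained. Readout: increase in nuclear (agonist) or nuclear plus cytoplasmic (antagonist) fluorescence intensity versus DMSO, gain-of-signal fitting.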

[3] = molecular target: Retinoic acid receptor RXR-alpha (Homo sapiens) (UniProt P19793); assay: OT_NURR1_NURR1RXRa_1440: Odyssey Thera (OT) 24-hour HEK293T Protein Complementation Assay for Nurr1/retinoid X receptor (RXR) (AID 2283386)
In short: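 HEK293T protein-fragment complementation of Nurr1 and RXRα fused to reporter fragments; compounds 24 h. Fluorescence gain from reconstituted reporter fitted versus DMSO.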

[4] = molecular target: Peroxisome proliferator-activated receptor gamma (Homo sapiens) (UniProt P37231); assay: OT_PPARg_PPARgSRC1_0480: Odyssey Thera (OT) 8-hour Protein-Complementation Assay for Peroxisome Proliferator-activated Receptor Gamma / SRC-1 Co-activator (AID 2283387);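 further: nuclear to cytoplasmic split Venus YFP fluorescence ratio reporting PPARg SRC-1 interaction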
In short: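 Split-YFP (IFP1/IFP2) PPARg/SRC-1 reporter, HEK293T, 37 °C, 5% CO2; 8 h compound; formaldehyde fix + Draq5; high-content imaging, N/C ratio, ≥350 cells/image, positive direction vs DMSO.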

[5] = molecular target: Peroxisome proliferator-activated receptor gamma (Homo sapiens) (UniProt P37231); assay: OT_PPARg_PPARgSRC1_1440: Odyssey Thera (OT) 24-hour Protein-Complementation Assay for Peroxisome Proliferator-activated Receptor Gamma/ SRC-1 Co-activator (AID 2283388);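 further: nuclear to cytoplasmic ratio of reconstituted Venus YFP fluorescence in fixed imaged cells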
In short: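 Transient HEK293T, YFP fragments 1-158/159-239 (mutant IFP1/IFP2) fused to PPARg/SRC-1; 24 h dosing; fix 4% formaldehyde, Draq5; Opera imaging 488/635 nm; N/C ratio, gain vs DMSO.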

[6] = molecular target: human Norepinephrine Transporter (NET), SLC6A2 (gene 6530) (UniProt P23975); assay: NVS_TR_hNET: NovaScreen (NVS) Transporter Assay for human Norepinephrine Transporter (NET) (AID 2283377);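 further: cell-free membrane protein extracted from CHO cells expressing human NET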
In short: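 Radioligand binding to human NET in cell-free CHO-derived protein preparations, read by filter-based scintillation counting 1 hour after dosing. Loss of signal versus DMSO baseline indicated displacement; primary screening in duplicate at 25 uM, actives then titrated.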

[7] = molecular target: Retinoic acid receptor RXR-alpha (Homo sapiens) (UniProt P19793); assay: OT_NURR1_NURR1RXRa_0480: Odyssey Thera (OT) 8-hour HEK293T Protein Complementation Assay for Nurr1/retinoid X receptor (RXR) (AID 2283385)
In short: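 HEK293T cells expressing Nurr1 and RXRα fused to reporter fragments (protein-fragment complementation); fluorescence measured 8 h after dosing. Gain of signal fitted relative to DMSO.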

[8] = molecular target: mouse Estrogen Receptor alpha (Era), Esr1 (gene 13982) (UniProt P19785); assay: NVS_NR_mERa: NovaScreen (NVS) Nuclear Receptor Binding Assay for mouse Estrogen Receptor alpha (Era) (AID 2283378);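 further: hit means loss of bound radioligand signal relative to DMSO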
In short: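 Test chemicals competed against a specific radioligand for binding to cell-free mouse Era. Duplicate wells at 25 uM were read 18 hours later by filter-based radiodetection, with loss of signal against DMSO scored as activity.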

[9] = molecular target: Estrogen receptor (Homo sapiens) (UniProt P03372); assay: OT_ERa_GFPERaERE_0480: Odyssey Thera (OT) 8-hour HeLa Transcription Induction Assay for Estrogen Receptor (AID 2283381; active means hit-call score of the fitted dose curve at least 0.9, where 1 is the maximum; inactive means score below 0.9)
In short: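 HeLa cells expressing GFP reporter under estrogen response element, imaged 8 h after dosing. GFP induction quantified by high-content fluorescence microscopy image analysis; gain of signal fitted versus DMSO.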

[10] = molecular target: Estrogen receptor (Homo sapiens) (UniProt P03372); assay: OT_ERa_GFPERaERE_0120: Odyssey Thera (OT) 2-hour HeLa Transcription Induction Assay for Estrogen Receptor (AID 2283382)
In short: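 HeLa cells were dosed for 2 h, then GFP reporter induction was quantified by fluorescence microscopy with high-content image analysis. Gain of signal fitted against DMSO baseline.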

[11] = tested on: guinea pig Dopamine Transporter (DAT), gene 100714898; assay: NVS_TR_gDAT: NovaScreen (NVS) Transporter Assay for guinea pig Dopamine Transporter (DAT) (AID 2283369);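 further: active compounds lower bound radioligand signal relative to DMSO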
In short: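 Test chemicals were incubated 2 h with guinea pig striatal membranes and a radioligand; bound label was separated by filtration and counted. Screening ran at 25 uM, followed by concentration-response testing to a 50 uM maximum.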

[12] = molecular target: human Dopamine Transporter (DAT), SLC6A3 (gene 6531) (UniProt Q01959); assay: NVS_TR_hDAT: NovaScreen (NVS) Transporter Assay for human Dopamine Transporter (DAT) (AID 2283374);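 further: activity means loss of bound radioligand signal relative to DMSO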
In short: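 Cell-free radioligand binding to extracted human DAT protein, read 1 h after dosing by filter-based scintillation counting. Loss of specific binding scored against DMSO baseline; primary screen in duplicate at 25 uM, actives then run in concentration series.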

[13] = molecular target: Agonist Androgen Response Element (ARE), AR (gene 367) (UniProt P10275); assay: OT_AR_ARELUC_AG_1440: Odyssey Thera (OT) 24-hour CHO-K1 Luciferase Assay for Agonist Androgen Response Element (ARE) (AID 2283379)
In short: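 Seed CHO-K1 cells; dose compounds for 24 h; add D-luciferin plus ATP in PBS; read luminescence. Signal increase relative to vehicle defines agonist activity, with at least 3 replicate wells per sample.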

[14] = molecular target: Bile acid receptor (Homo sapiens) (UniProt Q96RI1); assay: OT_FXR_FXRSRC1_0480: Odyssey Thera (OT) 8-hour HEK293T Protein-Complementation Assay for Farnesoid X receptor/SRC-1 Co-activator (AID 2283383)
In short: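 HEK293T protein-fragment complementation assay: FXR and SRC-1 coactivator are fused to reporter fragments, and their interaction restores a fluorescent reporter. Readout was taken 8 h after dosing, with gain of signal fit relative to DMSO.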

[15] = CEETOX_H295R_11DCORT: CeeTox H295R High-throughput Steroidogenesis Assay for 11-Deoxycortisol (11DCORT) (AID 2283432; active means hit-call score of the fitted dose curve at least 0.9, where 1 is the maximum; inactive means score below 0.9); conditions: actives raise or lower the signal
In short: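 Steroidogenesis in human H295R cells: 48 h chemical exposure after forskolin priming, 11-deoxycortisol measured by LC-MS/MS.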

[16] = molecular target: guinea pig Sigma Receptor, Non-selective Binding, SIGMAR1 (gene 100135589) (UniProt Q60492); assay: NVS_OR_gSIGMA_NonSelective: NovaScreen (NVS) Nuclear Receptor Binding Assay for guinea pig Sigma Receptor, Non-selective Binding (AID 2283367)
In short: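 Guinea pig brain membranes, cell-free radioligand binding; read 1 h after dosing by filter-based scintillation counting. Loss of signal vs DMSO baseline taken as displacement. Primary screen single concentration 25 uM in duplicate; actives retested in concentration series.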

[17] = molecular target: Bile acid receptor (Homo sapiens) (UniProt Q96RI1); assay: OT_FXR_FXRSRC1_1440: Odyssey Thera (OT) 24-hour HEK293T Protein-Complementation Assay for Farnesoid X receptor/SRC-1 Co-activator (AID 2283384)
In short: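 HEK293T cells, 24 h after chemical dosing. FXR–SRC-1 coactivator interaction read as fluorescence from protein-fragment complementation of a split reporter. Gain of signal fitted against DMSO baseline.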

Measured: AC50

Chain of Estrogen receptor (Homo sapiens) (P03372 whole entry, looked up): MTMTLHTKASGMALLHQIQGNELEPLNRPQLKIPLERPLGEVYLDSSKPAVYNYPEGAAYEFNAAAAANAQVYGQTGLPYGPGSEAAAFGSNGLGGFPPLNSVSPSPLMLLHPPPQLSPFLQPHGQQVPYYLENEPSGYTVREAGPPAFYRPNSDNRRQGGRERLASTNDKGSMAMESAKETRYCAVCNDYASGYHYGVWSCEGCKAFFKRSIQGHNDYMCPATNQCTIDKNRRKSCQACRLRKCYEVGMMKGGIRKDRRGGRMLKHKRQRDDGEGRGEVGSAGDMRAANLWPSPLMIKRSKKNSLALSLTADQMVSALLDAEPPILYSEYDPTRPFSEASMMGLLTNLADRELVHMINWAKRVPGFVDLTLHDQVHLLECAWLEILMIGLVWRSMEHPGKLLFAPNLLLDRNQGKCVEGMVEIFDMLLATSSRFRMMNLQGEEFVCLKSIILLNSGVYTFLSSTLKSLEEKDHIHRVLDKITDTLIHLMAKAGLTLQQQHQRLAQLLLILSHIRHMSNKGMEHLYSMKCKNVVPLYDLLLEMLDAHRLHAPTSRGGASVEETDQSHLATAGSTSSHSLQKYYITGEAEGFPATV
Chain of Estrogen receptor beta (Homo sapiens) (Q92731 whole entry, looked up, the tested form may be a part): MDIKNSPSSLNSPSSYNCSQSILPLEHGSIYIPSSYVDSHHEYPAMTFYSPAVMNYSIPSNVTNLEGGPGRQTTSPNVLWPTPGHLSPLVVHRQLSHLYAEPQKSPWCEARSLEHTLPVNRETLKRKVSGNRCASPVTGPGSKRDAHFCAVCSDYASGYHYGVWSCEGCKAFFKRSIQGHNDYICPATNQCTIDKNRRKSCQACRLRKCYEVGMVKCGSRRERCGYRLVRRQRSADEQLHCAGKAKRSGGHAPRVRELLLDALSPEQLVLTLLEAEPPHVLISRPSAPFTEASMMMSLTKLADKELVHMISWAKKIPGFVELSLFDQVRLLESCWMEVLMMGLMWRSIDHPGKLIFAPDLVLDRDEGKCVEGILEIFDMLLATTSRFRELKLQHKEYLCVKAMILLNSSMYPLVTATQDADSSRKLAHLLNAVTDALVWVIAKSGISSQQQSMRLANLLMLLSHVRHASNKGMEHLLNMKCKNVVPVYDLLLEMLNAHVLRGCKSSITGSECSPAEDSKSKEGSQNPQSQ
Chain of Peroxisome proliferator-activated receptor gamma (Homo sapiens) (P37231 whole entry, looked up, the tested form may be a part): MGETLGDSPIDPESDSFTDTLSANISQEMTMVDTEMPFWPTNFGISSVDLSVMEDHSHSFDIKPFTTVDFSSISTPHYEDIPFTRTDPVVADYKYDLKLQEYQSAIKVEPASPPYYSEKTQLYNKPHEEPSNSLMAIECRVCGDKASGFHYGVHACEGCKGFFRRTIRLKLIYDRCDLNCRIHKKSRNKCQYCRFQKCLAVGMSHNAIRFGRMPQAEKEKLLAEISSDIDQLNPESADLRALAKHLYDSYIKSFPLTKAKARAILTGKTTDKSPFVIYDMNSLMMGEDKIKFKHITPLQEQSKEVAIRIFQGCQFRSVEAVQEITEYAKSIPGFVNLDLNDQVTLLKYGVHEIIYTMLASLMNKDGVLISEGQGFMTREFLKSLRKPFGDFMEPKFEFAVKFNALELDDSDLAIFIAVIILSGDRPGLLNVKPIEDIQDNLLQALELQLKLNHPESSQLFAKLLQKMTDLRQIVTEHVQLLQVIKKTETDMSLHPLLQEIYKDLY
Chain of Retinoic acid receptor RXR-alpha (Homo sapiens) (P19793 whole entry, looked up, the tested form may be a part): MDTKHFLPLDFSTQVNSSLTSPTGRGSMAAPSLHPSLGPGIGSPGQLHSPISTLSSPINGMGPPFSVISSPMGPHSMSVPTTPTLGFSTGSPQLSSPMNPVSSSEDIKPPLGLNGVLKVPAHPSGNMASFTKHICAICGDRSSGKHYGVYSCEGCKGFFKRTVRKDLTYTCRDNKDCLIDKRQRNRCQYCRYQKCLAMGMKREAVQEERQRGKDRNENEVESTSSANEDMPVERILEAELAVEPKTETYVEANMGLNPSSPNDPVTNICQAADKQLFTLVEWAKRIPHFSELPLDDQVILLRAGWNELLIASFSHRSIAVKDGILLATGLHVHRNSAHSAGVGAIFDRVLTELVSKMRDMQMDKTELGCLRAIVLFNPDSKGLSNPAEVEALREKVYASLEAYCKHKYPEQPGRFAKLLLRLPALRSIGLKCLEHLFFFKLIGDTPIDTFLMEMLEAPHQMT
Chain of Bile acid receptor (Homo sapiens) (Q96RI1 whole entry, looked up, the tested form may be a part): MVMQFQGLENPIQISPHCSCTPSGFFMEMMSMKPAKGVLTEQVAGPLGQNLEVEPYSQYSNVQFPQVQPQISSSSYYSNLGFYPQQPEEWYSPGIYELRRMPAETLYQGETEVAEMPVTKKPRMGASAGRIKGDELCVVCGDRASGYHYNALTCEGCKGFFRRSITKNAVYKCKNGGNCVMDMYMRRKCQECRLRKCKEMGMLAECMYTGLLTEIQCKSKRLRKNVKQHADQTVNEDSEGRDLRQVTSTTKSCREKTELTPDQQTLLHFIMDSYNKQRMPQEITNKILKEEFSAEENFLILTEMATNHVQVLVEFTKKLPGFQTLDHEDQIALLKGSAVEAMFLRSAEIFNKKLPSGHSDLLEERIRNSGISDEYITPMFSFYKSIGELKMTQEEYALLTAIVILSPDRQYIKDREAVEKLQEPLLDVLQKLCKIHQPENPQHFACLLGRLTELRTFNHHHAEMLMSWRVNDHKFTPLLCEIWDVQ
Chain of Agonist Androgen Response Element (ARE), AR (gene 367) (P10275 whole entry, looked up): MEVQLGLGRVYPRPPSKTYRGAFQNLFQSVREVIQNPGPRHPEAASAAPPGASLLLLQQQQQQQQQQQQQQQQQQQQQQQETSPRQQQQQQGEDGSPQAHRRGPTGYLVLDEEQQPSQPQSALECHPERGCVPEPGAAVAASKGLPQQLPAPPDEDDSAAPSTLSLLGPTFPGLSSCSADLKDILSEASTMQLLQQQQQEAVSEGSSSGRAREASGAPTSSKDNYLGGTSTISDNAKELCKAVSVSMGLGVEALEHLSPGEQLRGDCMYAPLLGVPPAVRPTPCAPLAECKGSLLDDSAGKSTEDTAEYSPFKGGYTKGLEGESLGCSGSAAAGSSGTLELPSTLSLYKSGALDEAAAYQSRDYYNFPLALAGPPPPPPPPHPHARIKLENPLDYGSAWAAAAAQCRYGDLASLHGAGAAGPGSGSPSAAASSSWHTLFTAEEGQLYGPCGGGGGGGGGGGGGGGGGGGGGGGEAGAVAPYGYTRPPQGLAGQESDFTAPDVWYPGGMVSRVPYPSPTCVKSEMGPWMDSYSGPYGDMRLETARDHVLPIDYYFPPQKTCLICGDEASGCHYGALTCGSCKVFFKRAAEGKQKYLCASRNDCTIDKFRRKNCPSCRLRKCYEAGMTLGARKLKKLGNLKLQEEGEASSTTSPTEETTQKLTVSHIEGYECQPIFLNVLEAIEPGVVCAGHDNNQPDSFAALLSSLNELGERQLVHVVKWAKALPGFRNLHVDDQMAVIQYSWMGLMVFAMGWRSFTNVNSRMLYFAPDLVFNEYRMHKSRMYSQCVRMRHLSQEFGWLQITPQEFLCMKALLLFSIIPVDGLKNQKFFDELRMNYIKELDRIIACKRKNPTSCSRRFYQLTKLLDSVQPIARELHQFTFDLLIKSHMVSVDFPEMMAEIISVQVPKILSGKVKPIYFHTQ
Chain of human Norepinephrine Transporter (NET), SLC6A2 (gene 6530) (P23975 whole entry, looked up): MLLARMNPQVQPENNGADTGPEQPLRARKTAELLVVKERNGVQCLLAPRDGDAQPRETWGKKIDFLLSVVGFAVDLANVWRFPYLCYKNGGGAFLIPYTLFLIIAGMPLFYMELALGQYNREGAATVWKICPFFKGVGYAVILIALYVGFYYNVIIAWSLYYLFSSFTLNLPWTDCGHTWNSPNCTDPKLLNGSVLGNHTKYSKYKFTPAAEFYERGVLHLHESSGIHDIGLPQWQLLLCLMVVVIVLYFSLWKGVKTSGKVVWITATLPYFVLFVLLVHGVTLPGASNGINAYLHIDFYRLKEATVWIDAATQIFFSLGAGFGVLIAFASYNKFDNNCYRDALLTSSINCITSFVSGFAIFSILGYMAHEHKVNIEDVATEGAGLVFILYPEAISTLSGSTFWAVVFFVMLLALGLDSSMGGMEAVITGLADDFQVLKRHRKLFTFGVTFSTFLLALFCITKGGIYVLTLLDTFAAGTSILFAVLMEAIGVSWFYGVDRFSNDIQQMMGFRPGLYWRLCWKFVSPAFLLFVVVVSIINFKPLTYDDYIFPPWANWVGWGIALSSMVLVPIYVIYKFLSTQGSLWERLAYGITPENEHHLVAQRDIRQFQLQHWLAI
Chain of guinea pig Sigma Receptor, Non-selective Binding, SIGMAR1 (gene 100135589) (Q60492 whole entry, looked up): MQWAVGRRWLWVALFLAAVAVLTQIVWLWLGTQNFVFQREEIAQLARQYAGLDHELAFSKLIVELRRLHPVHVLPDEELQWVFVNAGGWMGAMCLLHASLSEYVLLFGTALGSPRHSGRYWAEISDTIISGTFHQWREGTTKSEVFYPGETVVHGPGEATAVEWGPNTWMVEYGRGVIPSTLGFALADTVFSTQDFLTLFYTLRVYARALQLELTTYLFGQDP
Chain of mouse Estrogen Receptor alpha (Era), Esr1 (gene 13982) (P19785 whole entry, looked up): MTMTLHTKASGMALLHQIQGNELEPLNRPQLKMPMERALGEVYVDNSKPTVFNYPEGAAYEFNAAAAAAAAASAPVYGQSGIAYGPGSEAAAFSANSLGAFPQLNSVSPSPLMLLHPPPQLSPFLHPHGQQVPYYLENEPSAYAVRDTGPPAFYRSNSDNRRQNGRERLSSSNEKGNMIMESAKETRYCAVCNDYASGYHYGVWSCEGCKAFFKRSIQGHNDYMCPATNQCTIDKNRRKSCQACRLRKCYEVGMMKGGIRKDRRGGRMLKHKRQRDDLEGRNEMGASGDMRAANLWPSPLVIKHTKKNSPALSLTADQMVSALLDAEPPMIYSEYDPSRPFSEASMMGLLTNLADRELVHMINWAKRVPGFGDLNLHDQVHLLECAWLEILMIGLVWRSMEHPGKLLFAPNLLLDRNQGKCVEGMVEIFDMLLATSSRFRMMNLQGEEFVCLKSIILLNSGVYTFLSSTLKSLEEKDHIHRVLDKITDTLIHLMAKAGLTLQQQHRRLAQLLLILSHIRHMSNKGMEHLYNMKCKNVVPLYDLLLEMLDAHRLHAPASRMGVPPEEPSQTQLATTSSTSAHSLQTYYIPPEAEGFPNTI

CCC(=O)O[C@@H]1C[C@H]2CC[C@]1(C)C2(C)C
inactive: [1] | [2] | [3] | [4] | [5]

COc1cc(Cl)c(OC)cc1N
active: [6] 25 µM

C[C@@H]1CCN(C(=O)[C@H](CCCN=C(N)N)NS(=O)(=O)c2cccc3c2NC[C@H](C)C3)[C@@H](C(=O)O)C1
inactive: [6]

C=C[Si]1(C)O[Si](C)(C=C)O[Si](C)(C=C)O[Si](C)(C=C)O1 (stereo not drawn)
inactive: [1] | [2] | [7] | [3] | [4] | [5]

CC(C)CCCCCCCCCCCCCCC(=O)O
inactive: [1] | [2] | [4] | [5]

CCCCCCCCCCCC(=O)OCC(O)CO (stereo not drawn)
inactive: [1] | [2] | [9] | [10] | [7] | [3] | [4] | [5]
active: [8] 6.68 µM

CCCCCCC(C)(C)S
inactive: [1] | [2] | [7] | [3] | [4] | [5]

CCN(CCC#N)c1ccc(N=Nc2ccc([N+](=O)[O-])cc2)cc1
inactive: [11] | [6]

CC(C)NCC(O)COc1ccc(CC(N)=O)cc1 (stereo not drawn)
inactive: [1] | [9] | [10] | [7] | [3] | [4] | [5]

CS(=O)(=O)OCCCCOS(C)(=O)=O
active: [12] 25 µM
inactive: [6] | [9] | [10] | [7] | [3] | [4] | [5]

CCCC(=O)OC(C)(C)Cc1ccccc1
active: [1] 13.4 µM
inactive: [2] | [4] | [5]

Nc1ccc(Cl)c([N+](=O)[O-])c1
inactive: [6]

CC(=O)O[C@H]1C[C@@H]2CC[C@@]1(C)C2(C)C
inactive: [1] | [2] | [14] | [7] | [4] | [5]
active: [13] 31.8 µM

CC(C)(C)CC(C)(C)c1ccc(OCCOCC[N+](C)(C)Cc2ccccc2)cc1
inactive: [15]
active: [11] 1.75 µM

C=C1C[C@]23C[C@@]1(O)CC[C@H]2[C@@]12C=C[C@H](O)[C@@](C)(C(=O)O1)[C@H]2[C@@H]3C(=O)O
inactive: [1] | [14] | [3] | [4] | [5]

Nc1ccc2cc(S(=O)(=O)O)cc(O)c2c1N=Nc1ccccc1C(F)(F)F
inactive: [2] | [4] | [5]
active: [1] 2.32 µM

CC(C)C[C@H](NC(=O)OCC1c2ccccc2-c2ccccc21)C(=O)O
active: [1] 46.6 µM

C1=CC2C3C=CC(C3)C2C1 (stereo not drawn)
inactive: [2] | [14] | [7] | [3] | [5]
active: [16] 13 µM | [1] 2.39 µM

CCc1cc(C(C)(C)C)c(O)c(C(C)(C)C)c1
active: [14] 33.6 µM | [7] 83.8 µM | [3] 86.2 µM
inactive: [1] | [17] | [4] | [5] | [15]

CC(C=O)Cc1ccc(C(C)(C)C)cc1 (stereo not drawn)
inactive: [2] | [17] | [7] | [3] | [4] | [5]
active: [16] 2.97 µM

COc1ccccc1N=Nc1c(S(=O)(=O)O)cc2cc(S(=O)(=O)O)cc(NC(C)=O)c2c1O
inactive: [1] | [2] | [7] | [3] | [4] | [5]

CN(C)C(=S)SC(=S)N(C)C
active: [11] 6.19 µM

CN(C)c1cccc(O)c1
inactive: [1] | [2] | [3] | [4] | [5]

CCCCOC(=O)CCCCCCCC(=O)OCCCC
inactive: [2] | [14] | [7] | [3] | [4] | [5]

CC=Cc1ccc(OCC)c(O)c1
active: [6] 5.31 µM
inactive: [15]

COC(=O)c1ccc(C)cc1C1=NC(C)(C(C)C)C(=O)N1 (stereo not drawn) (tested in a mixture with another compound)
inactive: [2] | [7] | [3] | [4] | [5]

COc1cccc(OC)c1O
inactive: [6]

CCCCCC(C=O)=Cc1ccccc1
inactive: [2] | [14] | [17] | [7] | [4] | [5]

c1ccc(Oc2ccccc2)cc1
inactive: [2] | [14] | [7]

C=C(C)C(=O)OCCOC1CC2CC1C1C=CCC21 (stereo not drawn)
inactive: [2] | [17] | [7] | [4] | [5]
active: [14] 72.3 µM

CCCCCCCCSCCO
inactive: [13] | [17] | [7] | [3] | [4] | [5]
active: [14] 74.1 µM

CCOC(=O)[C@@H](C)Oc1ccc(Oc2nc3ccc(Cl)cc3o2)cc1
active: [14] 24 µM | [17] 50 µM
inactive: [13] | [2] | [7] | [3] | [4] | [5] | [15]

CCCCCCCCCCCCCC(=O)OCC(O)CO (stereo not drawn)
active: [14] 79.8 µM | [17] 82.9 µM
inactive: [13] | [2] | [7] | [3]

COS(=O)(=O)O
inactive: [2] | [14] | [3]

O=C(CC(=O)c1ccccc1)c1ccccc1
inactive: [14] | [17] | [7] | [4] | [5]
active: [2] 85.9 µM | [3] 81.5 µM
